Sensor-assay potency score (higher = more potent) data for 39 sequences are collected here from the OligoGym collection.
Note: reference of the scale not given here.

The target in the first experiment is TBC1D7. Kind of experiment: pooled miR-30 sensor sort-seq; sequence = guide strand. The settings on record: shRNA.
Regarding TTCTTTTCTTCAACTCCACGAA, the sensor-assay potency score (higher = more potent) was -0.5.

As for AAGAACACAATGCTCACTGTGG, the sensor-assay potency score (higher = more potent) is -0.247. For the sequence TCAAGTATTGTTCAAACGCTTT, the sensor-assay potency score (higher = more potent) is -1.28. Same read-out and setting: the same measure for TCTCATAATATACTGAACGAAA: -1.27.

TTACGATACATCATCACCTTGG came in with a sensor-assay potency score (higher = more potent) of 0.3.

The target of another experiment is TBPL2. The experiment is described as above. The settings on record: shRNA.
For the sequence TATGACAGCAGCAAACCTCTTT, the sensor-assay potency score (higher = more potent) was -0.118. The same measure, in the same setting: the same measure for TCTTGCTGCAAGTCGAGACTGC: 0.000545; for TAAGCAACACAATTCGTGGTTT: -0.141. TACAGTGGAAACTATATTCTGT gave a sensor-assay potency score (higher = more potent) of 0.659.

In the case of TTCCTGGGTAACTTCATCTGGT, the sensor-assay potency score (higher = more potent) is -0.0709.

The sequence TACAACTGGGCTGAACAGGGGA returned a sensor-assay potency score (higher = more potent) of 0.181. Still for that read-out and setting: then ATAAGCAACACAATTCGTGGTT, with 0.695; and ATTTTCTTGCTGCAAGTCGAGA, with -1.3; and TTTTAGAATAGGATAGATGTTT, with -0.912. As to TACAATTCCACAACATTCTGAA, the sensor-assay potency score (higher = more potent) stood at 0.364.

Turning to TTAAAATCGAGGAATCTGGCAG, the sensor-assay potency score (higher = more potent) turned out to be 0.087.

For the next experiment, the target named is TBX10. Described as above. The settings on record: shRNA.
Take TATGGTGCTGGTCGGGTCCTTG: the sensor-assay potency score (higher = more potent) is -1.11.

Turning to TTGGTGACGATCATCTCAGTGC, the sensor-assay potency score (higher = more potent) was -0.282. On to TCACTCTGGACACACGTGGGTT, for which the sensor-assay potency score (higher = more potent) was -1.06.

For the sequence TTGCTGGCGATTTTCAGCTGGG, the sensor-assay potency score (higher = more potent) is -0.663. On the same count and under the same terms, then TCCAGCTGAACTGTCACTCTGG, with -0.454. The same measure, in the same setting: the same measure for TAGCGCTCACTGTCCTTGCGTG: -0.517. TATCTCTTGTCGTCCAGGGGGA: the sensor-assay potency score (higher = more potent) is -0.47. On the same count and under the same terms, then TTGTTGGGGTCTTTCTCCCTGT, with -0.814; and TTCATCTCCAGCTGAACTGTCA, with -0.543; and TTCTGATAGGCTGTCACTGCTG, with -0.605. For the sequence TGGAGGTGGAAGCTGAAGCTTT, the sensor-assay potency score (higher = more potent) is -1.2. ATACCTGTATCTCTTGTCGTCC: the sensor-assay potency score (higher = more potent) is -0.36.

For another experiment, the target named is TBX15. The experiment is described as above. The settings on record: shRNA.
On to TACACAGACAAATTCTTGGTGA, for which the sensor-assay potency score (higher = more potent) is 0.47. Same read-out and setting: the same measure for TTTCGGTCAATTTTTAATCTGG: -0.172; for TTCAGTTCCAATATCATGGAAC: -0.282. Same read-out and setting: then TTGATCATCCAACTCATTGTTG, with -0.489; and TGTCTTTCCACTCTCATCCATT, with -1.03; and TTTTAATCTGGTAATCTGCTGA, with 0.443. Same read-out and setting: then TTGTACACAGACAAATTCTTGG, with -0.17.

As for TTAGATTACACAGCTGGCTTTC, the sensor-assay potency score (higher = more potent) is -0.575. As to TTGCTATGTAGTACTGCTGATG, the sensor-assay potency score (higher = more potent) was -1.07. The sequence TAGGCTTCCATCTTGCTGTTGC had a sensor-assay potency score (higher = more potent) of 0.42. TTAATCTGGTAATCTGCTGATT: the sensor-assay potency score (higher = more potent) was -0.87.
